Bioassay records as filed in PubChem.
Compounds with a hit are over-represented: about 7.3% of the library has one in this group of screens.
HCV inh = qHTS Assay for Inhibitors of Hepatitis C Virus (HCV); Huh7.5.1 HCVcc-Cre infection, luciferase reporter, 44 h; Potency, µM (doses to about 41.8 µM), actives largely listed as inhibitors; 3.4% of 340,000 active; AID 651820, 2012
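Cells seeded at 1,000/well and cultured 4 h, then compounds added followed by HCVcc-Cre virus (~0.5 moi). After 44 h further culture, luciferase substrate was added, plates held 15 min at room temperature, and luminescence read for 15 sec.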
AmpC inh no detg = qHTS Inhibitors of AmpC Beta-Lactamase (assay without detergent); P00811; AmpC nitrocefin hydrolysis, absorbance 480 nm, 0.0001% Triton; Potency, µM (titrated, usually from 57.1 µM), actives largely listed as inhibitors; 0.52% of 330,000 active; AID 485341, 2010; also: nearly all actives have a fitted effect of over 20% in size
Target sequence (P00811 whole entry, looked up): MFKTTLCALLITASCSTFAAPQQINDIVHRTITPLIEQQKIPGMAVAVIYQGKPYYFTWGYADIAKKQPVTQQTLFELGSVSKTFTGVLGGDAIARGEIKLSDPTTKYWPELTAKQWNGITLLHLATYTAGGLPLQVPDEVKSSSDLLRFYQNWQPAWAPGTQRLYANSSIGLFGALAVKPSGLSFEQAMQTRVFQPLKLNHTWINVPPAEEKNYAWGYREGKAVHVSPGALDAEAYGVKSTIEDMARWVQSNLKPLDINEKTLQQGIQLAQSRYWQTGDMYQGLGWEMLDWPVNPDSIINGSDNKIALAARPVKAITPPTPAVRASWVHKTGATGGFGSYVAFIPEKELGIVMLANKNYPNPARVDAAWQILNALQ
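20 mM phosphate pH 7.0 + 0.01% (detergent screen) or 0.0001% Triton X-100; 5.3 nM AmpC reagent; cpd preinc 15 min RT; nitrocefin (800 uM stock) to start; A480 q20 s × 4 min; Activity was normalised to no-enzyme and no-compound control wells.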
AmpC inh detg = qHTS Inhibitors of AmpC Beta-Lactamase (assay with detergent); P00811; AmpC hydrolysis of nitrocefin, absorbance 480 nm, 0.01% Triton; Potency, µM (titrated, usually from 114 µM), usual class: inhibitors; 0.041% of 370,000 active; AID 485294, 2010; also: nearly all actives have a fitted effect of over 25% in size
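AmpC (5.3 nM in the dispensed reagent) in 20 mM phosphate pH 7.0 with 0.01% (detergent screen) or 0.0001% Triton X-100 was preincubated with compounds for 15 min at room temperature. Nitrocefin was then added from an 800 uM solution, and hydrolysis was followed at 480 nm.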
HCMV antiviral = qHTS Assay for inhibitors of the human cytomegalovirus (HCMV); activity change, negative = inhibition, % at 57.5 µM; 4.5% of 410,000 active; HFF cells, HCMV-luciferase reporter, 72 h; hits give low values; in the data active = activity change below about -60%; inconclusive = no clear call, values can overlap the other calls; inactive = above about -39%
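Inhibition of viral replication was scored as loss of reporter luminescence in HFFs infected with HCMV-luciferase (MOI 1 PFU/cell) for 72 h; compounds tested at 2 doses, normalized to buffer and Salinomycin controls.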
FMDV inh = High Throughput Screening for Foot and Mouth Disease Virus Antivirals; FMDV antiviral cell-based qHTS; Potency, µM (top dose mostly 57.9 µM), actives largely listed as inhibitors; 1.2% of 410,000 active; calls by dose curve; tested in HEK293T cells; also: read-out not given here; nearly all actives have a fitted effect of over 45% in size
A number is an active result; - = inactive; ? = inconclusive; . = no result shown; + = active, no number; ! = not active in a repeat; [ ] = remark or other dose. Unless noted, calls follow the shape of the dose curve; as a rule, active = well fitted curve in the direction sought with a large enough effect; inconclusive = small, poorly fitted or top-dose-only effect, or another doubt; inactive = no such curve, though single readings can be large; an effect the other way counts as inactive or inconclusive.

SMILES | HCV inh | AmpC inh no detg | AmpC inh detg | HCMV antiviral | FMDV inh
CCN(CC)CCNC(=O)c1ccc(NC(=O)c2ccc(S(=O)(=O)N3CCCCCC3)cc2)cc1 | 10µM | - | - | - | -
COC(=O)C1=C(c2ccc(Cl)c(C(F)(F)F)c2)C[C@@H]2CC[C@H]1N2C(=O)NCCNC(C)=O | - | - | - | - | -
Cc1ccc(/C=N/n2c(COc3ccccc3)n[nH]c2=S)o1 | - | - | - | -90 | -
ON=C(CCc1ccccc1)CCc1ccccc1 | - | . | . | -74.8 | -
Cc1cc(/C=C2\SC(=S)N(Cc3ccco3)C2=O)c(C)n1-c1cccnc1 | ? | - | - | - | -
CC(C)OC(=O)N(C)C[C@H]1OCc2cnnn2CCCC(=O)N([C@H](C)CO)C[C@@H]1C | . | . | . | - | -
CCc1ccc(S(=O)(=O)c2cn(CC)c3cc(N4CCCCC4)c(F)cc3c2=O)cc1 | . | . | - | - | -
COc1ccc(OCCSc2nc(-c3ccccc3)cc(=O)[nH]2)cc1 | - | - | - | ? | -
Fc1ccc2nc3c(nc2c1)CCCC3 | - | - | - | - | -
CN(C)c1ccc(/C=C/c2cc[n+](C)c3ccccc23)cc1 | 11µM | - | - | -99 | 8.9µM
O=C(OCC(=O)N1CCOCC1)c1ccc(Cl)c(S(=O)(=O)N2CCc3ccccc32)c1 | - | - | . | - | -
Cc1ccc(CC(=O)Nc2nccs2)cc1C | - | - | - | -93.6 | -
COCCNC(=O)CSc1ccccc1C(=O)NC1CCSc2ccccc21 (stereo unspecified) | - | - | - | - | -
COc1ccc(/C=C/C(=O)N(C)C2(C)CCS(=O)(=O)C2)cc1 (stereo unspecified) | - | - | - | - | -
Cc1cc(C)c(C)c(OCC(=O)NCC2CCCO2)c1 (stereo unspecified) | - | - | - | - | -
COc1ccc2[nH]cc(/C=C/c3cc[n+](C)cc3)c2c1 | 7.9µM | - | - | -92 | -
COCOCCn1cc(CN2CCS(=O)(=O)N(Cc3ccc(-c4ccc(OC)cc4)cc3)C(C)C2=O)nn1 (stereo unspecified) | . | . | . | - | -
COC(=O)C1=C(c2cc3ccccc3o2)C[C@@H]2CC[C@H]1N2C(=O)N1CCCC1 | ? | . | . | -60 | -
COc1ccc(-c2csc(NC(=O)CSc3nnc(Nc4ccccc4C)s3)n2)cc1 | - | - | - | -70 | -
COC(=O)c1cc2c(c3c4cc(C)ccc4n(S(=O)(=O)c4cccc(C)c4)c13)C(=O)N(C)C2 | . | . | . | - | .
O=C(NCCN1C(=O)S/C(=C/c2cccnc2)C1=O)c1cccs1 | - | - | - | - | -
CCOc1ccc(Br)cc1CC(=O)O | - | . | . | - | -
COc1ccc(-c2csc(NC(=O)c3ccc(S(=O)(=O)N4CCc5ccccc5C4)cc3)n2)cc1 | ? | 8.91µM | ? | ? | -
CCOC(=O)c1cnc2ccc(OCC)cc2c1NCc1ccccc1 | 10µM | - | - | -72.9 | ?
CNC(=O)NC(=O)C(OC(=O)CCNS(=O)(=O)c1ccccc1)c1ccccc1 (stereo unspecified) | - | - | - | - | -
SMILES | HCV inh | AmpC inh no detg | AmpC inh detg | HCMV antiviral | FMDV inh
O=C(Nc1nc(-c2ccccn2)cs1)c1ccc(-c2ccccc2F)o1 | ? | - | - | -70 | -
O=C(CSc1nc(C2CC2)nc2ccccc12)N1CCCCC1 | - | - | - | - | -
OCCCn1c(C2CCCN2c2nc(-c3ccc(Cl)cc3)cs2)nc2cc(C(F)(F)F)ccc21 (stereo unspecified) | ? | . | . | -66 | -
O=C([C@@H]1CCCN1C(=O)c1cccs1)N1CCN(S(=O)(=O)c2cccc(F)c2)CC1 | ? | - | - | - | -
CCn1c(C)c(C)c2cc(C(=O)NCCCN3CCCCC3C)ccc21 (stereo unspecified) | - | - | - | +! | -
CCCOc1ccc(Br)cc1CSC(=N)N | ? | - | ? | -95 | ?
Cc1cc(C)c(NC2=NCCS2)cc1C | . | . | . | -89 | -
CCCN(C(=O)Cc1coc2cc(OC)ccc12)C1CCS(=O)(=O)C1 (stereo unspecified) | - | - | . | - | -
O=C(Oc1ccc(Br)cc1C(=O)/C=C/c1ccccc1F)c1ccco1 | 10µM | . | . | -77.6 | ?
Cc1cc(Nc2ccccc2)c2c([N+](=O)[O-])cc(C)c(C)c2n1 | ? | - | ? | -81 | -
O=C(Nc1nnc([C@H]2C[C@H](O)[C@@H](CO)O2)s1)NC(c1ccccc1)c1ccccc1 | . | . | . | - | -
N#C/C(=C(/O)c1cccc(F)c1)c1nc2ccccc2s1 | - | - | - | -69.7 | -
